16 compounds from PubChem BioAssay can be followed below.

SMILES strings stand for the structures. Active and inactive are the calls of the source.

The nature of assay [1]: compounds binding Alexa647 anti-His antibody – biochemical, small-molecule microarray, 635 nm fluorescence, artefact control for SMM control protein annotation, primary screen (AID 1128).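 Further: score merges feature fluorescence with signal-to-noise for each printed compound spot.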 The note with it: higher = more signal.
Assay [2] concerns Human papillomavirus type 1a E7 protein (residues 1-88). The experiment in a line: HPV1a E7 small-molecule binders, primary screen, biochemical, small-molecule microarray, residues 1-88, 635 nm (AID 1129). Conditions: small-molecule microarray binding, fluorescence 635 nm; higher = more signal.
Assay [3] has as its target Focal adhesion kinase 1 (Homo sapiens) (UniProt Q05397). As to the kind of experiment: PTK2 protein binding on printed compound slides – biochemical, small-molecule microarray, 635/667 nm fluorescence, BSA, DTT, primary screen (AID 1130).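 Further: composite of spot emission at 667 nm and signal to noise over triplicate slides.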 The note with it: 635 nm fluorescence, higher = more signal.
The subject of assay [4] is Fibrinogen (Alexa647-labelled). As to the kind of experiment: Alexa647-fibrinogen binding to printed small molecules – biochemical, small-molecule microarray, 635/667 nm fluorescence, artefact control for SMM control-protein annotation, profiling panel (AID 1131).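 Further: z-score merges 667 nm fluorescence with per-spot signal-to-noise over triplicate slides.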 The note with it: fibrinogen-A647 binding fluorescence, higher = more signal.
Assay [5] addresses Follistatin (Homo sapiens) (UniProt P19883). As to the kind of experiment: FST protein binding to printed compounds – biochemical, small-molecule microarray, 635/667 nm fluorescence, primary screen (AID 1132). The note with it: 635 nm fluorescence, higher = more signal.
The target in assay [6] is Fibroblast growth factor 2 (Homo sapiens) (UniProt P09038). As to the kind of experiment: basic fibroblast growth factor binding to printed compounds – biochemical, small-molecule microarray, 635/667 nm fluorescence, primary screen (AID 1133). Conditions: FGF2, fluorescence 635/667, higher = more signal.
Chain of Fibroblast growth factor 2 (Homo sapiens) (P09038 whole entry, looked up): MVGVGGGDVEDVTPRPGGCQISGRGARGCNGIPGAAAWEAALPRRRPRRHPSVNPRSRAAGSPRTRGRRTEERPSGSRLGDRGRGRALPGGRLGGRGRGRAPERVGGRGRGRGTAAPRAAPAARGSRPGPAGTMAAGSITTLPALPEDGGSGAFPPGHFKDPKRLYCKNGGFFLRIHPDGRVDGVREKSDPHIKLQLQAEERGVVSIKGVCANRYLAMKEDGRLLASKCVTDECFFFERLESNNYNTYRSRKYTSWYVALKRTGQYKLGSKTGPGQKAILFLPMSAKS
The nature of assay [7]: JC-1 mitochondrial potential readout, lung cancer cells – cell-based, A549, JC-1 fluorescence, basal, 24 h, 100 nL, profiling panel (AID 1138).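 Further: A549 lung adenocarcinoma cells under basal conditions with no added stimulus; test concentration not given here.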 The note with it: higher = more signal.
In the next assay the test system is Lefty1. The experiment in a line: Lefty1 protein binding to printed compounds – biochemical, small-molecule microarray, 635/667 nm fluorescence, primary screen (AID 1139). Conditions: fluorescence 635/667, higher = more signal.
The subject of assay [8] is wheat germ agglutinin (Triticum aestivum), Alexa647-labelled. As to the kind of experiment: Alexa647-WGA lectin binding to printed small molecules – biochemical, small-molecule microarray, 635/667 nm fluorescence, artefact control for SMM control-protein annotation, profiling panel (AID 1140).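 Further: score merges 667 nm feature emission with signal to noise over triplicate slides.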 The note with it: WGA-A647 binding, 635 nm fluorescence, higher = more signal.

For assay [9], the target named is Luciferin 4-monooxygenase (Photinus pyralis) (UniProt P08659). As to the kind of experiment: inhibition of purified Photinus pyralis luciferase – biochemical, luminescence, purified enzyme, 2006 set, primary screen (AID 1141).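 Further: cell-free assay with purified firefly luciferase at 100 ng per well in PBS; test concentration not given here.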 The note with it: purified firefly luciferase, SteadyGlo luminescence, 30 min; higher = more signal, called active from +8 up or from −8 down.
Chain of Luciferin 4-monooxygenase (Photinus pyralis) (P08659 whole entry, looked up): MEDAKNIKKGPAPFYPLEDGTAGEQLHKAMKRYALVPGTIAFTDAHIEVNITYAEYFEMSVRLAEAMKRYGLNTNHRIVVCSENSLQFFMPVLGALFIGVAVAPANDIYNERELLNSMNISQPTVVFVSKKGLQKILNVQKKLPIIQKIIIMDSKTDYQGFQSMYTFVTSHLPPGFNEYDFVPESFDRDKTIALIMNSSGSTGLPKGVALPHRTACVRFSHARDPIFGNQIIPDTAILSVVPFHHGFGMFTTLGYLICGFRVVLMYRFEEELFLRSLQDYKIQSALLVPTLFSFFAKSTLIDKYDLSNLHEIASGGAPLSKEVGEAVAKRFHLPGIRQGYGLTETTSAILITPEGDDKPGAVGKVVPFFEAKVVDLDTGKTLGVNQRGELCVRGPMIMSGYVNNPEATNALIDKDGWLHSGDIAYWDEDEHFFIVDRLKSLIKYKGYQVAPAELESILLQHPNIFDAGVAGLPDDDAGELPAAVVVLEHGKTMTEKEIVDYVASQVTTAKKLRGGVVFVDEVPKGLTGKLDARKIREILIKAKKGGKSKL

Chain of Focal adhesion kinase 1 (Homo sapiens) (Q05397 whole entry, looked up): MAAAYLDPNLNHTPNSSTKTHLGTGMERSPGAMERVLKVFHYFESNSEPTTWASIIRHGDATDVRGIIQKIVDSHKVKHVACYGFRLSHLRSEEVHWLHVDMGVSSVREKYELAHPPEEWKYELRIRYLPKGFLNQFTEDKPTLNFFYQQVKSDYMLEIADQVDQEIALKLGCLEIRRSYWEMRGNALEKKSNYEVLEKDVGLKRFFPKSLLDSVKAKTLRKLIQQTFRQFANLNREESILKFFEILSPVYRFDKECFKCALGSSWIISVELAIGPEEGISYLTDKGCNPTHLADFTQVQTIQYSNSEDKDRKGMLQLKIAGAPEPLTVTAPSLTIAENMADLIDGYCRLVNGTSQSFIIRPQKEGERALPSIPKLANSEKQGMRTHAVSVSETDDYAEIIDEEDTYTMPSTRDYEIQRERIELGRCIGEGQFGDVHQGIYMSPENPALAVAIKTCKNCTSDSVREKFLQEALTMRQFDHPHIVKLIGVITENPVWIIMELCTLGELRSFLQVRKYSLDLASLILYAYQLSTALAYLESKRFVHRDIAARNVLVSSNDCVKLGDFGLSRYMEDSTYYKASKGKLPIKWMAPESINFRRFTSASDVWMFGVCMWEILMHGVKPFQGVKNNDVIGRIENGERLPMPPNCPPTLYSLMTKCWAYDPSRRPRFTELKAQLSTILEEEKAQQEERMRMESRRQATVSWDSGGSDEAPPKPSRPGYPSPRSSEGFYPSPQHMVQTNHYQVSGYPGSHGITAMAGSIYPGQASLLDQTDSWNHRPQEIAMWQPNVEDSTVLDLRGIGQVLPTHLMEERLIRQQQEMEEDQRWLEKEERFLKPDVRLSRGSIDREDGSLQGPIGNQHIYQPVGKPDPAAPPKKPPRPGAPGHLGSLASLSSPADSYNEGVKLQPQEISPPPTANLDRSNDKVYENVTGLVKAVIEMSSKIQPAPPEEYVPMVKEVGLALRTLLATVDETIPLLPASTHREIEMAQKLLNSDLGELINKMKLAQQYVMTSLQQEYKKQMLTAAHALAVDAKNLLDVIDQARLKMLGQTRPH
Chain of Follistatin (Homo sapiens) (P19883 whole entry, looked up): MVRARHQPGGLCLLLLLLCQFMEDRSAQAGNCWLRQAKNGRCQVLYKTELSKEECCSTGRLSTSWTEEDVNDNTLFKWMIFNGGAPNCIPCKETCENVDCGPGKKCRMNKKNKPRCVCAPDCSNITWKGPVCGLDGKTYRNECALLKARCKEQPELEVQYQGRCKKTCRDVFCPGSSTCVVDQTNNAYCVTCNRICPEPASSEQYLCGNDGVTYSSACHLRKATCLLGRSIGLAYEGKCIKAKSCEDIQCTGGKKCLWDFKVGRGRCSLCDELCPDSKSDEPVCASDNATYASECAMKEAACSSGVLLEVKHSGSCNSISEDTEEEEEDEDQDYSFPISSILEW

In the case of `CCN(CC)c1ccc(N2CC=CC34O[C@@H]5/C=C\CCCOC(=O)C5[C@H]3C(=O)N(CCO)[C@@H]4C2=O)cc1` (stereo not given in full), the composite z-score is 0.449 in [1]; -0.57 in assay [2]; -0.724 in assay [3]; -0.837 in assay [4]; -0.654 in assay [5]; -1.03 in [6]. Further, the figures for the composite z-score (with Lefty1; in [8]) were -0.2 and -0.875, respectively. Moreover, the z-score in assay [7] was -0.73; in assay [9] it was -0.312 (inactive).

Take `CN1C(=O)C2C=CC(C(O)C3CC=CCC3)N(NC(=O)OC(C)(C)C)C2C1=O` (stereo not given): the composite z-score in assay [1] was 0.561; in assay [2], 0.889; in assay [3] it was 0.465; in [4], -0.0919; in assay [5], 1.25; in [6] it was 0.124. The composite z-score in the assay with Lefty1 was determined as 0.717; in assay [8], 1.32. Moreover, the values for the z-score in [7] and in assay [9] were -0.0347 and -0.71 (inactive), respectively.

With `CCCCCCC#C[Si](O[C@H](c1ccccc1)c1cn([C@H](CO)Cc2ccccc2)nn1)(C(C)C)C(C)C`, the composite z-score in assay [1] is 0.355; in assay [2], -0.116; in [3] it was -0.074; in assay [4] it was -1.29; in [5], -0.193; in assay [6], -0.489. For the same compound, the figures for the composite z-score (in the assay on Lefty1; in assay [8]) were 0.65 and 0.207, respectively. In addition, the results for the z-score in assay [7] and in assay [9] were -0.319 and 0.751 (inactive), respectively.

On to `C=C(COC)/C(=C/C[C@H](OC(=O)c1ccncc1)c1ccc(OCCO)cc1)c1cnc2ccccc2c1`, for which the composite z-score is 1.96 in [1]; 1.2 in assay [2]; 0.111 in assay [3]; 0.967 in assay [4]; 1.38 in assay [5]; 1.02 in assay [6]. For the same compound, the composite z-score in the assay on Lefty1 came to 1.33; in assay [8], 1.47. Besides, the z-score is -0.0174 in assay [7] and -1.34 (inactive) in assay [9].

Turning to `COCCOC(=O)N1C(=O)[C@@]2(c3cc(C#CC4=CCCCC4)ccc31)[C@H](C(=O)Nc1nc3ccccc3s1)[C@H]1C(=O)O[C@H](c3ccccc3)[C@H](c3ccccc3)N1[C@@H]2c1ccccc1OCCO`, the composite z-score stood at 0.772 in assay [1]; 1.19 in [2]; 2.14 in [3]; 0.766 in assay [4]; 1.38 in [5]; 0.946 in [6]. For the same compound, the results for the composite z-score (in the assay on Lefty1; in assay [8]) were 1.21 and 0.845, respectively. The values for the z-score in assay [7] and in assay [9] were -2.18 and -1.88 (inactive), respectively.

`COC(=O)[C@@]1(Cc2ccc(F)cc2)[C@H]2c3cc(C(=O)N(C)C)n(Cc4nc5ccccc5[nH]4)c3C[C@H]2CN1C(=O)c1ccccc1`: the composite z-score was 1.11 in assay [1]; 1.28 in assay [2]; 0.187 in assay [3]; 0.843 in assay [4]; 0.526 in assay [5]; -0.634 in assay [6]. The values for the composite z-score (in the assay on Lefty1; in [8]) were -0.0816 and 0.488, respectively. For the same compound, the values for the z-score in assay [7] and in assay [9] were -0.0117 and -0.625 (inactive), respectively.

On to `CC(C)C[C@@H]1NC(=O)[C@H]2C[C@@H](C(=O)NCCCCCCN(C)C)[C@@H](c3ccc(O)cc3)N2C1=O`, for which the composite z-score in [1] worked out at 2.44; in [2] it was 0.977; in [3], 0.34; in assay [4], 0.357; in [5] it was 1.35; in [6], 1.29. Also, the composite z-score stood at 1.19 with Lefty1 and 0.115 in assay [8]. Moreover, the figures for the z-score in assay [7] and in assay [9] were -0.0361 and -0.263 (inactive), respectively.

As to `COc1ccc(COC2OC[C@]3(C)[C@H]4C5=C(CN3C(=O)OC(C)(C)C)[C@H](C)C(CO)C(CO)C5CC[C@@H]24)cc1` (stereo not given in full), the composite z-score in [1] is 1.08; in [2], 1.19; in assay [3], 0.649; in [4], 0.968; in assay [5], 0.535; in [6], -1.03. Further, the composite z-score in the assay on Lefty1 was -0.209; in [8], 0.831. In addition, the z-score in [7] is 0.323; in assay [9] it was 1.52 (inactive).

With `C=C(CCCC)C(=O)CC[C@H](OC(=O)c1cccnc1)c1ccccc1OCCO`, the composite z-score in assay [1] is 0.984; in assay [2] it was -0.513; in assay [3], 0.0467; in assay [4], -0.633; in [5], 0.537; in assay [6] it was 1.32. Besides, the composite z-score amounted to 0.785 in the assay with Lefty1 and 0.14 in assay [8]. Also, the figures for the z-score in assay [7] and in assay [9] were 1.08 and -0.288 (inactive), respectively.

As for `CCCCC(O)C1C=CC2C(=O)N(c3ccccc3)C(=O)C2N1Nc1ccccc1F` (stereo not given), the composite z-score in assay [1] is 1.35; in assay [2], 1.11; in assay [3], 0.527; in assay [4], 0.924; in assay [5], 0.347; in assay [6], -0.563. For the same compound, the composite z-score in the assay with Lefty1 is -0.0785; in [8], 1.2. The z-score in assay [7] was 0.354; in [9] it was 0.247 (inactive).

For `O=C1OCC=C[C@H]2OC34C=CCN(c5ccc6ccccc6c5)C(=O)[C@H]3N(CCCCCCO)C(=O)[C@@H]4[C@@H]12` (stereo not given in full), the composite z-score in [1] was 2.67; in assay [2] it was -0.593; in assay [3], 0.806; in assay [4], -0.9; in assay [5], -1.18; in assay [6], -0.595. Moreover, the composite z-score is -0.732 in the assay with Lefty1 and -0.434 in assay [8]. The results for the z-score in assay [7] and in assay [9] were 1.16 and -0.875 (inactive), respectively.

Consider `C=C(/C(=C/C[C@@H](OC(C)=O)c1ccc(OCCO)cc1)c1cnc2ccccc2c1)C(C)C`, for which the composite z-score in assay [1] is 0.204; in assay [2] it was 0.408; in assay [3], 0.166; in [4], -0.59; in assay [5], 1.1; in [6] it was 0.757. For the same compound, the composite z-score worked out at 0.806 with Lefty1 and 0.983 in assay [8]. Further, the z-score in assay [7] was 1.04; in assay [9], -1.6 (inactive).

Regarding `C=C(C)C1C(=C)CN([C@H](CO)c2ccccc2)C1=O` (stereo not given in full), the composite z-score in assay [1] was 0.0639; in assay [2], -0.534; in assay [3], -0.521; in assay [4], -0.0803; in assay [5], 0.189; in [6], -0.158. Moreover, the composite z-score in the assay with Lefty1 is 0.587; in [8], -0.187. Further, the z-score was -0.647 in assay [7] and 1.01 (inactive) in [9].

In the case of `C=CCNC(=O)[C@@H]1[C@H]2C(=O)O[C@H](c3ccccc3)[C@H](c3ccccc3)N2[C@H](c2ccc(OCCO)cc2)[C@@]12C(=O)Nc1ccc(C#Cc3ccc(OC)cc3)cc12`, the composite z-score in [1] stood at 0.785; in assay [2] it was 1.18; in [3], 0.452; in assay [4], 0.798; in [5] it was 1.42; in assay [6], 0.989. For the same compound, the composite z-score in the assay on Lefty1 was 1.57; in assay [8], 1.17. Besides, the z-score in assay [7] is -1.87; in [9] it was -0.398 (inactive).

As for `CN(C)C(=O)[C@]1(Cc2ccccc2CN=[N+]=[N-])N=C(c2ccc(OCCCO)cc2)O[C@@H]1c1ccccc1CN=[N+]=[N-]`, the composite z-score in assay [1] turned out to be 1.17; in assay [2] it was 1.25; in assay [3], 0.44; in [4], 0.969; in [5] it was 1.28; in assay [6], 0.355. The composite z-score in the assay on Lefty1 amounted to 1.06; in assay [8] it was 1.09. In addition, the z-score is 0.0653 in assay [7] and -0.554 (inactive) in assay [9].

Take `COCCn1c(C(=O)N2CCCC2)cc2c1C[C@H]1CN(C(=O)c3ccccc3)[C@@](Cc3ccc(F)cc3)(C(=O)OC)[C@@H]21`: the composite z-score in [1] was 0.346; in assay [2], 1.27; in assay [3], 1.61; in [4], 1.02; in [5], 0.35; in assay [6], -0.703. Further, the results for the composite z-score (in the assay with Lefty1; in assay [8]) were 0.108 and 0.845, respectively. The z-score in assay [7] was -0.328; in assay [9], 3.4 (inactive).
